Test results published in PubChem BioAssay (EPA / NIEHS).
Values joined by “and” are separate entries in the source; they are usually repeats but may differ in a detail not shown here. Identical values can stand only once. More than one record can exist for a structure, and the calls need not agree. Active and inactive are the calls of the source. The calls were made as follows: active = hit-call score of the fitted dose curve at least 0.9, where 1 is the maximum; inactive = score below 0.9.

How the values were obtained:
Settings in all cases: primary human HUVEC with PBMC; actives raise or lower the signal
[1] = read-out: Interleukin-1 alpha (IL1a), IL1A (gene 3552); test: BSK_LPS_IL1a: BioMAP Diversity Plus: LPS Assay for Interleukin-1 alpha (IL1a) Biomarker Activity (AID 2283080)
How it was run: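 Human umbilical vein endothelial cells co-cultured with peripheral blood mononuclear cells were LPS-stimulated and exposed to test chemicals for 24 h. IL-1 alpha was quantified by ELISA, with bidirectional curve fitting against DMSO as the negative control and baseline.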

[2] = read-out: Monocyte Chemoattractant Protein-1 (MCP1), CCL2 (gene 6347); test: BSK_LPS_MCP1: BioMAP Diversity Plus: LPS Assay for Monocyte Chemoattractant Protein-1 (MCP1) Biomarker Activity (AID 2283081);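 as to AC50: secreted MCP-1 protein quantified by ELISA in culture supernatant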
How it was run: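 HUVEC plus PBMC co-culture (human primary cells, LPS system) exposed to test chemical for 24 h; MCP-1 measured by ELISA. Bidirectional curve fitting against DMSO baseline; parallel SRB total-protein staining flags overt cytotoxicity.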

[3] = BSK_LPS_PGE2: BioMAP Diversity Plus: LPS Assay for Prostaglandin E2 (PGE2) Biomarker Activity (AID 2283082);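 as to AC50: secreted prostaglandin E2 measured by ELISA in LPS-stimulated co-culture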
How it was run: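 HUVEC plus human PBMC co-culture stimulated with LPS; secreted PGE2 quantified by ELISA 24 h after chemical dosing. Activity fitted bidirectionally against DMSO baseline; parallel SRB staining (0.1% SRB after 10% TCA fixation, 560 nm) flags overt cytotoxicity.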

[4] = read-out: Macrophage colony-stimulating factor (MCSF), CSF1 (gene 1435); test: BSK_LPS_MCSF: BioMAP Diversity Plus: LPS Assay for Macrophage colony-stimulating factor (MCSF) Biomarker Activity (AID 2283083)
How it was run: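 Human umbilical vein endothelial cells co-cultured with peripheral blood mononuclear cells were exposed to compound for 24 h. M-CSF levels were measured by ELISA, and bidirectional curve fitting used DMSO as the negative control and baseline.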

[5] = read-out: Tissue Factor, F3 (gene 2152); test: BSK_LPS_TissueFactor: BioMAP Diversity Plus: LPS Assay for Tissue Factor Biomarker Activity (AID 2283084)
How it was run: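 Human umbilical vein endothelial cells co-cultured with peripheral blood mononuclear cells were dosed and stimulated with LPS. Cell-surface CD142 was quantified by ELISA at 24 h. Activity was fitted bidirectionally against DMSO baseline.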

[6] = read-out: Tumor necrosis factor (Homo sapiens) (UniProt P01375); test: BSK_LPS_TNFa: BioMAP Diversity Plus: LPS Assay for Tumour Necrosis Factor alpha (TNFa) Biomarker Activity (AID 2283085);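 as to AC50: TNFa protein level quantified by ELISA in the co-culture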
How it was run: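 Human umbilical vein endothelial cells co-cultured with PBMC and stimulated with LPS. TNFa was measured by ELISA 24 h after chemical dosing, fitted bidirectionally relative to DMSO.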

[7] = read-out: Vascular cell adhesion molecule 1 (VCAM1), VCAM1 (gene 7412); test: BSK_LPS_VCAM1: BioMAP Diversity Plus: LPS Assay for Vascular cell adhesion molecule 1 (VCAM1) Biomarker Activity (AID 2283086)
How it was run: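 Human umbilical vein endothelial cells co-cultured with PBMC and stimulated with LPS; VCAM-1 measured by ELISA 24 h after dosing. Bidirectional curve fitting against DMSO baseline; cytotoxicity tracked in parallel by SRB total-protein staining.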

CD38, CD38 (gene 952) = test: BSK_SAg_CD38: BioMAP Diversity Plus: SAg Assay for CD38 Biomarker Activity (AID 2283087)
How it was run: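 Human HUVEC plus PBMC co-culture stimulated with superantigen; CD38 measured by ELISA 24 h after chemical dosing. Fluorescence read-out, bidirectional fit against DMSO; cytotoxicity tracked in parallel by SRB and Alamar Blue.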

CD40, CD40 (gene 958) = test: BSK_SAg_CD40: BioMAP Diversity Plus: SAg Assay for CD40 Biomarker Activity (AID 2283088)
How it was run: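 Human umbilical vein endothelial cells co-cultured with PBMC; CD40 levels measured by ELISA with fluorescence read-out 24 h after chemical dosing. Gain or loss of signal fitted bidirectionally against DMSO baseline.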

CD69, CD69 (gene 969) = test: BSK_SAg_CD69: BioMAP Diversity Plus: SAg Assay for CD69 Biomarker Activity (AID 2283089);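 as to AC50: cell surface CD69 protein quantified by ELISA with fluorescence detection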
How it was run: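 Values derive from bidirectional fitting relative to DMSO vehicle. Cells: umbilical vein endothelium plus peripheral blood mononuclear cells, treated 24 h before fluorescent ELISA for CD69.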

Measured: AC50

Sequence of Tumor necrosis factor (Homo sapiens) (P01375 whole entry, looked up): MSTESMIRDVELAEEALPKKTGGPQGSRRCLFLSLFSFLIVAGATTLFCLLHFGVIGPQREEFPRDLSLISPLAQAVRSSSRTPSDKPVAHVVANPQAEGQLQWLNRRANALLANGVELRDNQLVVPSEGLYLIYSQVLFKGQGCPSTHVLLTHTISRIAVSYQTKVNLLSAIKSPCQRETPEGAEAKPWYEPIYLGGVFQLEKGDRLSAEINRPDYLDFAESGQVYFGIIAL

CN(C)[C@@H]1C(=O)C(C(N)=O)=C(O)[C@@]2(O)C(=O)C3=C(O)c4c(O)cccc4[C@@](C)(O)[C@H]3[C@H](O)[C@@H]12
active: [6] 14.7 µM | CD69, CD69 (gene 969) 5.09 µM
inactive: [1] | [2] | [3] | [4] | [5] | [6] | [7] | CD38, CD38 (gene 952) | CD40, CD40 (gene 958) | CD69, CD69 (gene 969)

CCCSP(=O)(OCC)SCCC
not listed: CD38, CD38 (gene 952)
inactive: all other assays above

CCC(=NOC/C=C/Cl)C1=C(O)CC(C2CCOCC2)CC1=O (centres undefined)
inactive: all assays above

Cc1ccn2nc(S(=O)(=O)Nc3c(F)cccc3F)nc2n1
inactive: all assays above

CSc1nc(NC(C)C)nc(NC(C)C)n1
active: [6] 4.47 µM
inactive: all other assays above

CON=C(C(=O)OC)c1ccccc1CON=C(C)c1cccc(C(F)(F)F)c1
active: [2] 2.93 µM | [3] 1.14 µM | [4] 5.49 µM | [6] 5.02 µM | CD38, CD38 (gene 952) 5.63 µM | CD40, CD40 (gene 958) 5.02 µM
inactive: [1] | [5] | [7]

O=c1ccc(=O)[nH][nH]1
inactive: all assays above

CCCCN(CC)c1c([N+](=O)[O-])cc(C(F)(F)F)cc1[N+](=O)[O-]
active: [4] 18.2 µM | [7] 26.5 µM | CD40, CD40 (gene 958) 29.1 µM
not listed: CD38, CD38 (gene 952)
inactive: all other assays above

O=[N+]([O-])c1cc(C(F)(F)F)c(Cl)c([N+](=O)[O-])c1Nc1ncc(C(F)(F)F)cc1Cl
active: [1] 1.35 µM and 2.31 µM | [2] 1.52 µM and 3.74 µM | [3] 7.89 µM and 3.71 µM | [4] 1.49 µM and 2.86 µM | [5] 1.44 µM and 2.17 µM | [6] 1.81 µM | [7] 1.5 µM and 2.05 µM | CD40, CD40 (gene 958) 1.51 µM and 1.86 µM | CD69, CD69 (gene 969) 1.91 µM and 3.73 µM
inactive: [6]

C[Si](Cn1cncn1)(c1ccc(F)cc1)c1ccc(F)cc1
active: [3] 1.62 µM | [4] 14.7 µM | CD38, CD38 (gene 952) 29.9 µM | CD40, CD40 (gene 958) 27 µM
inactive: all other assays above

COP(=O)(OC)OC(Br)C(Cl)(Cl)Br (centres undefined)
active: [1] 32.3 µM | [2] 36.5 µM | [4] 28.5 µM | [5] 15.2 µM | [6] 28.9 µM | [7] 26.4 µM | CD38, CD38 (gene 952) 31.5 µM | CD40, CD40 (gene 958) 30.2 µM | CD69, CD69 (gene 969) 30.1 µM
inactive: [3]

C#CC(C)(C)NC(=O)c1cc(Cl)cc(Cl)c1
not listed: CD38, CD38 (gene 952)
inactive: all other assays above

CCOP(=S)(OCC)SCCSCC
not listed: CD38, CD38 (gene 952)
inactive: all other assays above

CCc1cccc(C)c1N(C(=O)CCl)C(C)COC (centres undefined)
active: [6] 13.1 µM | [7] 14.2 µM
not listed: CD38, CD38 (gene 952) | CD69, CD69 (gene 969)
inactive: all other assays above

CN(C)NC(=O)CCC(=O)O
inactive: all assays above

CSC1=N[C@@](C)(c2ccccc2)C(=O)N1Nc1ccccc1
active: [2] 15.2 µM | [3] 6.96 µM | CD40, CD40 (gene 958) 11.4 µM | CD69, CD69 (gene 969) 11.5 µM
not listed: CD38, CD38 (gene 952)
inactive: all other assays above

COc1cc(OC)nc(Sc2cccc(Cl)c2C(=O)O)n1
inactive: all assays above
